From PubChem BioAssay (NCATS)
Values joined by “and” are separate entries in the source; they are usually repeats but may differ in a detail not shown here. Equal values may be shown once. Records with an inconclusive call do not appear. Where a call stands in place of a potency, no number is given. The source holds several records for some structures; these can differ, active in one and inactive in another. Active and inactive are the calls of the source. Unless noted, calls come from the whole dose curve; as a rule, active = well fitted curve in the direction sought with a large enough effect; inconclusive = small, poorly fitted or top-dose-only effect, or another doubt; inactive = no such curve, though single readings can be large; an effect the other way counts as inactive or inconclusive.

Assays:
[1] = molecular target: Peroxisome proliferator-activated receptor delta (Homo sapiens) (UniProt Q03181); experiment: qHTS assay for small molecule agonists of peroxisome proliferator-activated receptor delta signaling (AID 588534; calls by dose curve)
Sequence of Peroxisome proliferator-activated receptor delta (Homo sapiens) (Q03181 whole entry, looked up): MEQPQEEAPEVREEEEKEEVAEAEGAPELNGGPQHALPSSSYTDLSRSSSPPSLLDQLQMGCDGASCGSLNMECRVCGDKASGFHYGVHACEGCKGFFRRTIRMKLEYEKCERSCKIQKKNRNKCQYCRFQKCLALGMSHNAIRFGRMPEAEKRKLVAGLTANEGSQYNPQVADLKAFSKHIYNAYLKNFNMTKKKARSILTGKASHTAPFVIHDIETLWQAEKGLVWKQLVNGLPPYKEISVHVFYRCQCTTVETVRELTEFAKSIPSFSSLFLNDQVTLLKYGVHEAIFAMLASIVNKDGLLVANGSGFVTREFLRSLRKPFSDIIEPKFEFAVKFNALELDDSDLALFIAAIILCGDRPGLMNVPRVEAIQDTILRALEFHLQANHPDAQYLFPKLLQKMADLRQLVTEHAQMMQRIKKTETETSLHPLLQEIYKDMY
Procedure, shortened: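 Fluorescence from CCF4 substrate cleavage by beta-lactamase reporter, read 2 hrs at RT, measured agonist activity. Compounds were tested with 18 hrs exposure at 37 C. Concentration-response data fitted to Hill equation.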

[2] = molecular target: Voltage-gated inwardly rectifying potassium channel KCNH2 (Homo sapiens) (UniProt Q12809); experiment: qHTS Assay for Small Molecule Inhibitors of the Human hERG Channel Activity (AID 588834);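 note: lower thallium flux fluorescence means stronger hERG block; nearly all actives have a fitted effect of over 50% in size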; note: potency is the fitted concentration of half-maximal effect
Sequence of Voltage-gated inwardly rectifying potassium channel KCNH2 (Homo sapiens) (Q12809 whole entry, looked up): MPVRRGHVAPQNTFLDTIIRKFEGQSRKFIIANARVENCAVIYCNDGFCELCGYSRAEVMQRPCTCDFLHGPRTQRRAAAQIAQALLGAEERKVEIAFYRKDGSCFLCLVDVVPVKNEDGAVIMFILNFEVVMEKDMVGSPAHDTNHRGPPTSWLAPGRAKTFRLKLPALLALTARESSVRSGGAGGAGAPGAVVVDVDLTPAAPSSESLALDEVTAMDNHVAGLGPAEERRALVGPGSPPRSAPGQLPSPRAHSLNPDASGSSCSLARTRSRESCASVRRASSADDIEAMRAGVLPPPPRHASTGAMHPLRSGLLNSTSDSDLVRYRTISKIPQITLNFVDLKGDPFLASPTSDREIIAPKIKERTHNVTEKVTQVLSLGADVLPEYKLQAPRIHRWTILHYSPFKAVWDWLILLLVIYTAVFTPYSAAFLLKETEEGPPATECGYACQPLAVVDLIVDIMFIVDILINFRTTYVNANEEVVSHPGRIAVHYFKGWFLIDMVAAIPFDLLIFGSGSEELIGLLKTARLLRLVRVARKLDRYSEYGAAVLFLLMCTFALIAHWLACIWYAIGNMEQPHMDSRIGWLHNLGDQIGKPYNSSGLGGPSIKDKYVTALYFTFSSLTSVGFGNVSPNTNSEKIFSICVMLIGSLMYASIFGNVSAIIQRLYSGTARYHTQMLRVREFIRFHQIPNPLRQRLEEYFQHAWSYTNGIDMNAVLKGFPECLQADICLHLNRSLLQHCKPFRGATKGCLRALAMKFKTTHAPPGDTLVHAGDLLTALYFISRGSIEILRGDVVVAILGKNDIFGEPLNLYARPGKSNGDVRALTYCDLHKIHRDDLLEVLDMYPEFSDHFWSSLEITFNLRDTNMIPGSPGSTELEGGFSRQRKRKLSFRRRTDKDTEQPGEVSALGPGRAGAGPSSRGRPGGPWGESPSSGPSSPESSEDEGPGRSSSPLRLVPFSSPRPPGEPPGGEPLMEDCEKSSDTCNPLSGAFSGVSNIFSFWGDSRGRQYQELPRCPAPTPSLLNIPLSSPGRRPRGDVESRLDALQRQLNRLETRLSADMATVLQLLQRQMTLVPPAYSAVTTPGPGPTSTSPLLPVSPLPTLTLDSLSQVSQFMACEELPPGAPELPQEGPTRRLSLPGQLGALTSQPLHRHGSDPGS
Procedure, shortened: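 Measured: FluxOR fluorescence after thallium stimulation in U2OS cells transduced with hERG by baculovirus. Compounds pre-incubated around 10 min; medium Opti-MEM with 2% FCS. AC50 from Hill equation.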

[3] = molecular target: Peroxisome proliferator-activated receptor gamma (Homo sapiens) (UniProt P37231); experiment: qHTS assay for small molecule agonists of peroxisome proliferator-activated receptor gamma signaling (AID 588536; active = well fitted curve in the direction sought with a large enough effect in the signal ratio, with a control signal flat, not every such curve was filed as active; the % refers to the signal ratio)
Sequence of Peroxisome proliferator-activated receptor gamma (Homo sapiens) (P37231 whole entry, looked up): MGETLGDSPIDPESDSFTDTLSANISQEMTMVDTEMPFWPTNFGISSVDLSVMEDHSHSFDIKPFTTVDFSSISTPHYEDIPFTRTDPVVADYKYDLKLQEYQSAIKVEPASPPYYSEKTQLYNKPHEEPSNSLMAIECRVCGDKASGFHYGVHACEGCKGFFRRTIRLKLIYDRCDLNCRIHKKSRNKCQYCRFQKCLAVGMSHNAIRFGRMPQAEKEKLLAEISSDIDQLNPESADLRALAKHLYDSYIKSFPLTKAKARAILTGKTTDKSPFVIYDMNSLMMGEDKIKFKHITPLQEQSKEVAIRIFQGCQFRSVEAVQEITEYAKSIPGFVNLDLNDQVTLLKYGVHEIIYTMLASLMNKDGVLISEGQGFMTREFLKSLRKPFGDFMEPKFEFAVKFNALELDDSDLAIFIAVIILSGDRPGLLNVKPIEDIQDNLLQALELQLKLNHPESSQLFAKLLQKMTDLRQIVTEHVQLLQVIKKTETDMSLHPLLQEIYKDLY
Procedure, shortened: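 HEK293 UAS-bla reporter line, 1% charcoal/dextran FBS; titration, 16 h, 37 C; CCF4 loading 2 h RT; fluorescence 460/530 nm. Normalized to rosiglitazone 2 uM = 100%, DMSO = 0%.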

[4] = molecular target: Peroxisome proliferator-activated receptor gamma (Homo sapiens) (UniProt P37231); experiment: qHTS assay for small molecule antagonists of peroxisome proliferator-activated receptor gamma signaling (AID 588537; active = well fitted inhibition curve with a large enough effect in the signal ratio, with a control signal flat, not every such curve was filed as active; the % refers to the signal ratio; note: potency is the fitted concentration of half-maximal effect)
Procedure, shortened: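 Antagonist mode, beta-lactamase reporter in HEK293; charcoal/dextran FBS 1%; 3000 cells/well, 37 C 6-6.5 h; cpd titration + rosiglitazone 50 nM final, 16 h 37 C; CCF4, 2 h RT; 460/530 nm; Hill fit → IC50, efficacy.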

[5] = qHTS assay for small molecule agonists of retinoid X receptor alpha signaling (AID 588544; calls by dose curve); conditions: HEK293T RXRa-UAS-bla, beta-lactamase reporter, 18 h; 530 nm emission
[6] = molecular target: Retinoic acid receptor RXR-alpha (Homo sapiens) (UniProt P19793); experiment: as above
Sequence of Retinoic acid receptor RXR-alpha (Homo sapiens) (P19793 whole entry, looked up): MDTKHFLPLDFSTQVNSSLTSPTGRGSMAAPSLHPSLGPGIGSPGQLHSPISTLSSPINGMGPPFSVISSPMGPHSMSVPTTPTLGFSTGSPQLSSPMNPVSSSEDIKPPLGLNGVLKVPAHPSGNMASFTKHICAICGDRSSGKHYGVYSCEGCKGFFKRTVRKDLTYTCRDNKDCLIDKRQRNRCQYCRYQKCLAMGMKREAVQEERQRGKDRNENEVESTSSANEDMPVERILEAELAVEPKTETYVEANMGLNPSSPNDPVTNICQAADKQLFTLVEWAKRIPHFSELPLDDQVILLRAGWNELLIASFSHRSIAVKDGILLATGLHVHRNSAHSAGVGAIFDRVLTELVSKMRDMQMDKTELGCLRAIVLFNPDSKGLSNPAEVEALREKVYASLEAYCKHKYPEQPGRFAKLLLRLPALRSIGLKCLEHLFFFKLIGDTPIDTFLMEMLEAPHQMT

[7] = molecular target: Thyroid hormone receptor beta (Homo sapiens) (UniProt P10828); experiment: qHTS assay for small molecule agonists of thyroid hormone receptor beta signaling (AID 588545; calls by dose curve)
Sequence of Thyroid hormone receptor beta (Homo sapiens) (P10828 whole entry, looked up): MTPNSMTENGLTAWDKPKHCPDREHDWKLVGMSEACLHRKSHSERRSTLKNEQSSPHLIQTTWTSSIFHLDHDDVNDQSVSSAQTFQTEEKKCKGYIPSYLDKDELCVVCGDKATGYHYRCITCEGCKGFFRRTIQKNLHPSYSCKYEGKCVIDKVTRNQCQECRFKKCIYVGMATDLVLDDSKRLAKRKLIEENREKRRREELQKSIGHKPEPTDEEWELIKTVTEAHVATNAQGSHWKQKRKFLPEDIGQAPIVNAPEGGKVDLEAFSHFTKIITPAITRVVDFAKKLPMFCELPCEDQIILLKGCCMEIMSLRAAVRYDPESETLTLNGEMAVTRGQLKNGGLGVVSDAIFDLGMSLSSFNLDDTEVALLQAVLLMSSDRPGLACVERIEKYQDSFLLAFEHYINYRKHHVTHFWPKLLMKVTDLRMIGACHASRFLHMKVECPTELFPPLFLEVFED
Procedure, shortened: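 TR-UAS-bla GripTite HEK 293 cells (2500/well, medium with 2% charcoal/dextran FBS) were treated in agonist mode for 18 h at 37 C, titrated. Beta-lactamase was read by CCF4 ratio after 2 h; normalized to 10 nM T3 (100%) and DMSO, Hill-fitted for EC50 and efficacy.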

[8] = qHTS assay for small molecule antagonists of retinoid X receptor alpha signaling (AID 588546; active = well fitted inhibition curve with a large enough effect in the signal ratio, with a control signal flat, not every such curve was filed as active; the % refers to the signal ratio;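 note: cells stimulated with 9-cis-retinoic acid as agonist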); conditions: HEK293T RXRa-UAS-bla, beta-lactamase ratio, antagonist mode; measured here: W530 green channel, cytotoxicity proxy
Procedure, shortened: (§1)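 Beta-lactamase reporter inhibition, read as CCF4 fluorescence ratio (ex 405, em 460/530 nm) after 2 h at RT. HEK293T UAS-bla cells, 2500/well, were stimulated with 9-cis-RA at 500 or 100 nM final alongside test compound for 18 h at 37 C.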

[9] = molecular target: Retinoic acid receptor RXR-alpha (Homo sapiens) (UniProt P19793); experiment: as above; conditions: HEK293T RXRa-UAS-bla, beta-lactamase ratio, antagonist mode
Procedure, shortened: as §1

[10] = molecular target: Thyroid hormone receptor beta (Homo sapiens) (UniProt P10828); experiment: qHTS assay for small molecule antagonists of thyroid hormone receptor beta signaling (AID 588547; active = well fitted inhibition curve with a large enough effect in the signal ratio, with a control signal flat, not every such curve was filed as active; the % refers to the signal ratio;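 note: cells stimulated with 0.4 nM T3 agonist during compound exposure; series mostly up to about 77 µM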); conditions: TR-UAS-bla HEK293, beta-lactamase ratio, antagonist mode, 18 h
Procedure, shortened: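 Inhibition of T3-driven (0.4nM final) beta-lactamase reporter activity was measured over 0.59 nM to 92 uM compound after 18 h at 37 C. The cells were GripTite HEK293 TR-UAS-bla in charcoal/dextran-stripped serum, with CCF4 ratio read-out and IC50 from Hill fits.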

[11] = molecular target: Luciferin 4-monooxygenase (Photinus pyralis) (UniProt P08659); experiment: Biochemical firefly luciferase enzyme assay for NPC (AID 624030);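 note: purified P. pyralis luciferase at 10 nM with luciferin and ATP substrate; series mostly up to about 59 µM; nearly all actives have a fitted effect of over 70% in size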
Sequence of Luciferin 4-monooxygenase (Photinus pyralis) (P08659 whole entry, looked up): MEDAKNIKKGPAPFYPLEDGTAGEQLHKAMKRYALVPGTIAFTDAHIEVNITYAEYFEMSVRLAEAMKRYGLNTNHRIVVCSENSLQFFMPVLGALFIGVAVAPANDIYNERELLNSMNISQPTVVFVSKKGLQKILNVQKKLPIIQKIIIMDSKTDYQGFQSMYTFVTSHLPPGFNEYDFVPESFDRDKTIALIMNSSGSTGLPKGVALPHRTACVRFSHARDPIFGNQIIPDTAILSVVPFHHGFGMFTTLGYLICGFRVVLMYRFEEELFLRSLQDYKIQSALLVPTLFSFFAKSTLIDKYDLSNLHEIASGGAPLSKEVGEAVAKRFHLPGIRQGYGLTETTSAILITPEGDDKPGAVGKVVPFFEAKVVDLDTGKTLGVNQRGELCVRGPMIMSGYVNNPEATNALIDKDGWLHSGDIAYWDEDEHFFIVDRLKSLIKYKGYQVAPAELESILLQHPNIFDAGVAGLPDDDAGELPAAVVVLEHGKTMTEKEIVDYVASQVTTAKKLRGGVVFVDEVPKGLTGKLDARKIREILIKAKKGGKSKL
Procedure, shortened: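 Direct inhibition of firefly luciferase enzyme (10 nM final, 50 mM Tris Acetate) assessed by luminescence within 5 minutes. Percent activity scaled between DMSO and PTC124 positive control, with concentration-effect curves classified by fit quality and response.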

[12] = S16 Schwann cell viability assay (CellTiter-Glo assay) (AID 624031);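 note: native untransfected S16 rat Schwann cells; series mostly up to about 58 µM; nearly all actives have a fitted effect of over 70% in size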
Procedure, shortened: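 Counter-screen for cytotoxicity: parental S16 rat Schwann cells lacking the PMP22 reporters, treated 24 h with compound, viability from cellular ATP by CellTiter-Glo luminescence, normalized to DMSO (0%) and no-cell wells.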

[13] = S16 Schwann cell PMP22 intronic element firefly luciferase assay (AID 624032); note: series mostly up to about 58 µM; nearly all actives have a fitted effect of over 30% in size
Procedure, shortened: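 Luciferase reporter of PMP22 intronic-element expression in stably transfected S16 rat Schwann cells, read by ONE-Glo luminescence after 24 h compound exposure at 37 C. Activity scaled between DMSO (0%) and positive-control PTC124; concentration-effect curves quality-classified.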

[14] = S16 Schwann cell PMP22 intronic element beta-lactamase assay (AID 624044; calls by dose curve; note: nearly all actives have a fitted effect of over 15% in size)
Procedure, shortened: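 Rat S16 Schwann cells with beta-Lac driven by a PMP22 intronic element, compound-treated 24 h at 37 °C. LiveBLAzer FRET B/G read: 460 nm normalized to potassium clavulanate vs DMSO; 535 nm FRET as viability; concentration-effect curves classified.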

[15] = qHTS assay for small molecule antagonists of peroxisome proliferator-activated receptor delta signaling (AID 588535; active = well fitted inhibition curve with a large enough effect in the signal ratio, with a control signal flat, not every such curve was filed as active; the % refers to the signal ratio;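 for max response: cells co-treated with a PPAR-delta agonist as stimulator during compound exposure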); conditions: HEK293T PPARd-UAS-bla, beta-lactamase FRET ratio, 18 h; 460 nm channel
Procedure, shortened: (§2)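 HEK293T PPAR-delta-UAS-bla cells, 4000/well, 2% charcoal/dextran FBS; 5 h 37 C; cpd titration; 18 h 37 C; CCF4 2 h RT; FI 460/530 nm; Hill fit → IC50, efficacy.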

[16] = molecular target: Peroxisome proliferator-activated receptor delta (Homo sapiens) (UniProt Q03181); experiment: as above
Procedure, shortened: as §2

[17] = molecular target: Vitamin D3 receptor (Homo sapiens) (UniProt P11473); experiment: qHTS assay for small molecule antagonists of vitamin D receptor signaling (AID 588541; calls by dose curve;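 note: receptor activated by calcitriol during compound treatment; series mostly up to about 77 µM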)
Sequence of Vitamin D3 receptor (Homo sapiens) (P11473 whole entry, looked up): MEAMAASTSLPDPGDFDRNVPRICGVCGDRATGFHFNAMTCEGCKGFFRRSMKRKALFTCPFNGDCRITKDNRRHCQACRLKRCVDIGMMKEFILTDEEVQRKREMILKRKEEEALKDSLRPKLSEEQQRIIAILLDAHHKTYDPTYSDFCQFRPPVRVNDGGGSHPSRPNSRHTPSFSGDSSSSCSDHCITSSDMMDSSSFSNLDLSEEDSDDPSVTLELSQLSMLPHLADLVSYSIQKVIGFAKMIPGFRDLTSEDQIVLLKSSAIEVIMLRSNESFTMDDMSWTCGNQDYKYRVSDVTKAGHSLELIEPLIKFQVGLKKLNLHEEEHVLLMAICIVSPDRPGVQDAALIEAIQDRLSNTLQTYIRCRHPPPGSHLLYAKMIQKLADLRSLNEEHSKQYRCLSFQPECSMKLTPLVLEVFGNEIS
Procedure, shortened: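 Antagonist-mode beta-lactamase reporter assay: HEK293T VDR-UAS-bla cells were exposed to titrated compound alongside 1-alpha,25-dihydroxyvitamin D3 at 3 nM final for 16 h. Values were normalized to the 50 nM agonist control and DMSO basal, with IC50 and efficacy from Hill equation fits.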

[18] = molecular target: Vitamin D3 receptor (Homo sapiens) (UniProt P11473); experiment: qHTS assay for small molecule agonists of vitamin D receptor signaling (AID 588543; calls by dose curve)
Procedure, shortened: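 qHTS in agonist mode: compound titrations stimulate a VDR-driven β-lactamase reporter in HEK293T cells over 16 h at 37 °C. Response normalized to 50 nM 1α,25-dihydroxyvitamin D3 = 100%, DMSO = 0%; Hill fitting gives EC50 and maximal response.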

[19] = molecular target: Glutaminase kidney isoform, mitochondrial (Homo sapiens) (UniProt O94925); experiment: qHTS for Inhibitors of Glutaminase (GLS): LOPAC Validation (AID 624146); note: nearly all actives have a fitted effect of over 60% in size; note: potency is the fitted concentration of half-maximal effect
Sequence of Glutaminase kidney isoform, mitochondrial (Homo sapiens) (O94925 whole entry, looked up, canonical isoform): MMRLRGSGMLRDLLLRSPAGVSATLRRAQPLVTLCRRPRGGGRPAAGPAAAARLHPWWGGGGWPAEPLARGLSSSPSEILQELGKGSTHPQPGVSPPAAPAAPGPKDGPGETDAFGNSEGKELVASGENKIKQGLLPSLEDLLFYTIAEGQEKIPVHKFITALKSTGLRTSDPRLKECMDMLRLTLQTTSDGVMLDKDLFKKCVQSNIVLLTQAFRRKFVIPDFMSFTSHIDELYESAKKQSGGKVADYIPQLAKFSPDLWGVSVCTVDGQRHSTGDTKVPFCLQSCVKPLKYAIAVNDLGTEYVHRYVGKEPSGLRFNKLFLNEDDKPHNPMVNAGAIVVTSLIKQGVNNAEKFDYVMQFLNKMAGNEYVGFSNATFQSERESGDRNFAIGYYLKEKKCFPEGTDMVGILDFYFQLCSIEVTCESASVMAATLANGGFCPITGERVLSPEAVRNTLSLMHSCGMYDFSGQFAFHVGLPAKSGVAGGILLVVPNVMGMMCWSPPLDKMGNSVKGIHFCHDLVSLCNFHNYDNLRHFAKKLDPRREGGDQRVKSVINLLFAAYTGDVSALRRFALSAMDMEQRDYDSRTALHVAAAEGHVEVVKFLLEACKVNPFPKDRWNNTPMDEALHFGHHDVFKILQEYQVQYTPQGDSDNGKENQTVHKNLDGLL
Procedure, shortened: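 hKGA in 45 mM KH2PO4 (pH 8.2), 0.02% Tween-20 with compound, then 1mM L-Glutamine (stock as added) plus glutamate oxidase/HRP/Amplex red coupling mix. Fluorescence read initially and after 30 min at RT; signal change reflects glutamate formation.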

[20] = qHTS of Trypanosoma Brucei Inhibitors: LOPAC Validation (AID 624147)
Procedure, shortened: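 Activity of T. brucei pyruvate kinase was followed by Kinase-Glo Plus luminescence after the enzyme reacted 45 min at room temperature with 130 uM ADP (final) and substrate. Test compounds were added before ADP at multiple concentrations.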

For `Brc1ccccc1-c1ccccc1`, the outcome [1] was “inactive” and the Potency [2] was 28.2 µM (active).

In the case of `CN(C)[C@@H]1C(=O)C(C(N)=O)=C(O)[C@@]2(O)C(=O)C3=C(O)c4c(O)cccc4[C@@](C)(O)[C@H]3[C@H](O)[C@@H]12`, the outcome [3] is reported as “inactive”, the Potency [4] is reported as “inactive” and the max response [5] is reported as 10.7% and 6.3% and 19.5%. For the same compound, the Potency [6] was “inactive”, the outcome [7] was “inactive” and the max response [8] was 16.2% and 7.17% and 21.1%. For the same compound, the max response [9] was -9.03% (inactive) and -41.7% (inactive) and -15.3% (inactive), the activity change % (negative = inhibition) [10] was 2.86% (inactive) and -5.16% (inactive) and -23.7% (inactive) and the Potency [2] was “inactive”. For the same compound, the Potency [11] was “inactive”, the Potency [12] was “inactive” and the Potency [13] was “inactive”. For the same compound, the Potency [14] was “inactive”.

For `O=C(O)COc1ccccc1`, the outcome [1] was “inactive”, the max response [15] was 43.8% and the Potency [16] was “inactive”. The outcome [3] was “inactive”, the Potency [17] was “inactive” and the outcome [18] was “inactive”. The outcome [7] was “inactive”, the max response [8] was 0.163% and the max response [9] was -9.5% (inactive). The activity change % (negative = inhibition) [10] was -9.48% (inactive), the Potency [2] was “inactive” and the Potency [11] was “inactive”. The Potency [12] was “inactive” and the Potency [13] was “inactive”.

In the case of `COc1ccc(C(c2ccc(OC)cc2)C(Cl)(Cl)Cl)cc1`, the outcome [1] is reported as “inactive”, the outcome [3] is reported as “inactive” and the Potency [4] is reported as “inactive and 28.2 µM (active)”. For the same compound, the Potency [17] was “inactive”, the outcome [18] was “inactive” and the outcome [7] was “inactive”. The max response [8] was -3.69% and 8.92%, the max response [9] was -30.1% (inactive) and -25% (inactive) and the activity change % (negative = inhibition) [10] was 0.506% (inactive) and -1.09% (inactive) and 26% (inactive). For the same compound, the Potency [2] was 10 µM (active) and 22.4 µM (active) and the Potency [11] was “inactive”.

In the case of `O=C(O)C(Cl)Cl`, the outcome [1] is reported as “inactive”, the max response [15] is reported as -4.92% and the Potency [16] is reported as “inactive”. For the same compound, the outcome [3] was “inactive”, the Potency [4] was “inactive” and the max response [5] was -16% and 3.52%. The Potency [6] was “inactive”, the outcome [7] was “inactive” and the max response [8] was -11.2% and -3.76%. The max response [9] was 4.75% (inactive) and -13.6% (inactive), the activity change % (negative = inhibition) [10] was 0.759% (inactive) and 14.6% (inactive) and the Potency [2] was “inactive”. The Potency [11] was “inactive”, the Potency [12] was “inactive” and the Potency [13] was “inactive”.

With `C[C@]12N[C@H](Cc3ccccc31)c1ccccc12` the Potency [2] was “inactive”, the Potency [11] was “inactive” and the Potency [19] was “inactive”. The outcome [20] was “inactive”.

For `NCc1cc(=O)[nH]o1`, the Potency [2] was “inactive”, the Potency [19] was “inactive” and the outcome [20] was “inactive”.

In the case of `COc1ccc2c(c[n+](C)c3c4cc5c(cc4ccc23)OCO5)c1OC`, the Potency [2] is reported as “inactive”, the Potency [19] is reported as 3.16 µM (active) and the outcome [20] is reported as “inactive”.

With `O=[N+]([O-])c1ccc([As](=O)(O)O)cc1` the Potency [2] was “inactive”, the Potency [11] was “inactive” and the Potency [12] was “inactive”. For the same compound, the Potency [13] was “inactive”.

In the case of `CCCCc1ccc(C(=O)O)nc1`, the Potency [2] is reported as “inactive”, the Potency [11] is reported as “inactive” and the Potency [12] is reported as “inactive”. For the same compound, the Potency [13] was “inactive”, the Potency [19] was “inactive” and the outcome [20] was “inactive”.

With `NC(CCP(=O)(O)O)C(=O)O` (stereo unspecified) the Potency [2] was “inactive”, the Potency [19] was “inactive” and the outcome [20] was “inactive”.

In the case of `CC(=O)[C@H]1CCC2C3CC[C@H]4C[C@H](O)CC[C@]4(C)C3CC[C@@]21C` (stereo partly specified), the Potency [2] is reported as “inactive”, the Potency [19] is reported as “inactive” and the outcome [20] is reported as “inactive”.

With `NC1=NC(=O)N2CC12` (stereo unspecified) the Potency [2] was “inactive”, the Potency [11] was “inactive” and the Potency [12] was “inactive”. The Potency [13] was “inactive” and the Potency [14] was “inactive”.
